DT40 TDP1 CPT: growth inhibition of DT40 Tdp1-/-;hTDP1 cells with camptothecin (screen for TDP1 inhibitors); chicken DT40 Tdp1-/-;hTDP1 cells + 20 nM CPT, ATP luminescence, 48 h; Potency, µM (top dose mostly 46.2 µM), for the others: at the highest dose activity change, negative = growth inhibition, actives largely listed as inhibitors; hit rate 12% among 420,000; further: potency means the concentration at half of the fitted maximal effect; nearly all actives have a fitted effect of over 55% in size
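Chicken DT40 Tdp1-/- cells complemented with human TDP1, 400 cells/well, exposed to compounds plus 20 nM camptothecin for at least 48 h at 37 C; viability read as ATP content by CellTiter-Glo luminescence.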
HT1080 IDH1KD tx: kills HT-1080 cells with IDH1 knockdown; hit rate 2% among 360,000; Potency, µM (highest dose often 46.1 µM), inactives show top-dose activity, negative = toxicity, actives largely listed as cytotoxic; HT-1080 IDH1 knockdown viability, ATP luminescence, 48 h;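 further: potency means the concentration at half of the fitted maximal effect; 0% = DMSO wells and -100% = cell-free medium wells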
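Cytotoxicity counter-line: IDH1KD HT-1080, 48 h, CellTiter-Glo. Curves classed by r2, magnitude and activity.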
IL1B secr inh: inhibitors of inflammasome signaling (IL-1 beta secretion); THP-1 LPS/ATP IL-1B secretion, AlphaLISA, 16 h; active compounds read low; activity change, % at 57.5 µM; hit rate 4.7% among 360,000; AID 743279; in the data active means activity change below about -50%; inconclusive means mostly about -30% to -49%
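THP-1 cells pretreated 1 hr with compounds (up to 57.5 uM final), then stimulated with LPS (250 ng/mL final) plus ATP (1.25 mM final); secreted IL-1B measured by AlphaLISA after 16 hr, decreased signal indicating inhibition.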
HT1080-NT tox: kills 2HG-producing HT-1080-NT fibrosarcoma cells; HT-1080-NT fibrosarcoma viability, CellTiter-Glo ATP luminescence, 48 h; AID 686970; hit rate 1.6% among 360,000; Potency, µM (highest dose often 46.1 µM), for the others: at the top dose activity, negative = less viability, most hits filed as cytotoxic;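 further: NT is the 2HG producing partner of a matched IDH1 knockdown line; potency means the concentration at half of the fitted maximal effect; 0% = DMSO-treated cells and -100% = media-only wells without cells; nearly all actives have a fitted effect of over 55% in size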
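HT-1080-NT fibrosarcoma cells (2HG-overproducing), 750 cells/well in RPMI with 5% FBS, dosed after 2 h and incubated 48 h at 37C. CellTiter-Glo luminescence normalized to DMSO and no-cell wells; concentration-response curves fitted and classed.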
TDP1 cell noCPT: qHTS for Inhibitors of human tyrosyl-DNA phosphodiesterase 1 (TDP1): qHTS in cells in absence of CPT; hit rate 15% among 420,000; DT40 Tdp1-/- hTDP1 cells, no CPT, ATP luminescence, 48 h; Potency, µM (top dose mostly 46.2 µM), for the others: top-dose activity change, negative = growth inhibition, actives largely listed as inhibitors; AID 686978, 2013; further: potency means the concentration at half of the fitted maximal effect; nearly all actives have a fitted effect of over 55% in size
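A cellular qHTS used chicken DT40 cells lacking endogenous Tdp1 but carrying stably transfected human TDP1. Compounds were applied without camptothecin, and cell growth kinetics were judged by ATP-dependent luminescence after ≥48 hr.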
* marks the source's active call; other numbers are inactive results; ? = inconclusive; nt = no result shown; [ ] = another dose, or the depositor's remark. Shown are actives, neighbours in structure and some others; about 19% of the full set was active somewhere. Unless noted, the call rests on the fitted dose curve; in most records, active means well fitted curve in the direction sought with a large enough effect; inconclusive means small, poorly fitted or top-dose-only effect, or another doubt; inactive means no such curve, though single readings can be large; an effect the other way counts as inactive or inconclusive. Unless noted, on the % scale 0 is the no-effect control and ±100 the full control effect.

SMILES	DT40 TDP1 CPT	HT1080 IDH1KD tx	IL1B secr inh	HT1080-NT tox	TDP1 cell noCPT
O=C(c1ccc(Cl)c([N+](=O)[O-])c1)N1CCN(C(=O)c2ccco2)CC1	-10%	0%	7	-2%	-29%
CCOC(=O)c1cc2c(=Cc3ccc(N(C)C)cc3)c3ccccc3n2[n+]1C	0.58µM*	8.2µM*	-101*	?	0.46µM*
CCSS(=O)(=O)c1cccc2cccnc12	15µM*	?	nt	33µM*	?
Cc1c(C(=O)Nc2cccc(-c3nc4ccccc4s3)c2)oc2ccc(F)cc12	?	nt	nt	nt	15µM*
CCOC(=O)CNC(=O)c1cc2c(=O)oc3ccccc3c2s1	-2%	nt	nt	nt	-4%
Cc1cccc(CS(=O)(=O)c2ncc(Cl)c(C(=O)NCc3ccccc3)n2)c1	3.3µM*	?	-97*	26µM*	2.6µM*
COc1ccc(NC(=O)CC(=O)Nc2ccc(OC)cc2OC)c(OC)c1	1%	7%	-9	6%	12%
Cc1cc(NC(=O)c2cccnc2)ccc1NC(=O)c1cc2ccccc2o1	13µM*	1%	-18	0%	10µM*
COc1ccccc1C(=O)Nc1ccccc1C(=O)OCc1cc(=O)n2ccsc2n1	-17%	nt	nt	nt	-7%
COc1ccc(CCC(=O)OCC(=O)Nc2c(C)n(C)n(-c3ccccc3)c2=O)cc1	4%	13%	3	21%	4%
COc1ccc(S(=O)(=O)N2CCN(C(=O)c3ccc4ccccc4n3)CC2)cc1	?	-1%	-19	2%	-6%
O=C(CSc1nc(-c2ccccc2)cc(=O)[nH]1)N1CCc2ccccc21	21µM*	?	9	-15%	16µM*
Cc1ccc(-n2[nH]c(C)c(C=Nc3ccc(Br)cn3)c2=O)cc1	?	-14%	21	-2%	?
COc1ccc(CCC(=O)O)cc1OC	-16%	22%	4	25%	-22%
COc1ccccc1-c1noc2ncnc(Nc3ccccc3C)c12	23µM*	-7%	0	-2%	15µM*
COc1ccc(CCNC(=O)Nc2nc(C(N)Cc3ccccc3)cs2)cc1OC (centres undefined)	?	?	?	?	21µM*
Cc1noc(C)c1S(=O)(=O)Nc1ccc2c(c1)C(=O)N([C@H](C)CO)C[C@H](C)[C@@H](CN(C)C(=O)CCCN(C)C)OCCCC[C@@H](C)O2	-1%	8%	1	7%	-2%
OCC1(CO)CCCC(CO)(CO)C1O	1%	9%	-6	4%	0%
CC(=O)Nc1ccc(C(=O)CN2C(=O)CSC2=O)cc1	12%	15%	-6	-1%	13%
COCCn1c(SCc2nc3ccccc3c(=O)[nH]2)nc2ccccc2c1=O	?	?	15	?	?
COc1ccccc1C(=O)NCCn1cc(SCC(=O)Nc2nnc(C)s2)c2ccccc21	?	1%	-6	-2%	-28%
COc1ccc(-c2ccc3c(c2)C2CC3CCN2S(=O)(=O)c2ccccc2C)cc1 (centres undefined)	?	-9%	53	2%	16µM*
Cc1cc(SCC(=O)N(C)C2CCS(=O)(=O)C2)nc2c(C)cccc12 (centres undefined)	-9%	0%	-11	-10%	?
O=C(O/N=C\c1ccc(N2CCCCC2)c([N+](=O)[O-])c1)c1c(F)cccc1F	?	-14%	-13	-14%	?
CCOC(=O)c1ccc(NC(=O)c2nn(CC)cc2Br)cc1	-2%	-17%	-20	2%	-19%
SMILES	DT40 TDP1 CPT	HT1080 IDH1KD tx	IL1B secr inh	HT1080-NT tox	TDP1 cell noCPT
O=C(NCc1ccc(Cl)cc1)c1cc(-c2ccco2)on1	6%	2%	-5	0%	-24%
O=C(NC(Cc1ccccc1)C(=O)O)/C(=C/c1ccccc1)NC(=O)c1cccc(Br)c1 (centres undefined)	12%	13%	0	-4%	-14%
Cc1ccc(C2CC(=O)Nc3cc4c(cc32)OCCO4)cc1Br (centres undefined)	18µM*	nt	nt	nt	16µM*
CCC1(C)N=C(c2ccc3c(c2)OCO3)CC(c2ccccc2O)N1 (centres undefined)	13µM*	?	3	?	13µM*
COc1ccc(NS(=O)(=O)c2ccc3oc(=O)c4[nH]c(=O)c(=O)n(C)c4c3c2)cc1	?	6%	28	8%	?
CN(C)CCC(=O)c1ccc(F)cc1	5.2µM*	-1%	-12	1%	4.6µM*
CCN(CC)CCn1c(=O)n(-c2ccc(Cl)cc2)c(=O)c2c3c(sc21)CN(C)CC3	29µM*	-21%	-25	-29%	21µM*
Cc1ccc2n(n1)c(=O)c(Cc1ccccc1)c([O-])[n+]2-c1ccccc1	-22%	14%	23	0%	0%
C=CCNC(=O)c1c(CS(=O)(=O)c2ccccc2)noc1C(=O)NCc1ccccc1	6%	5%	35	16%	14%
Cn1nc(C(C)(C)C)cc1C(=O)N1CCCCC1c1cc(C(=O)Nc2ccccc2)no1 (centres undefined)	21µM*	2%	-19	-4%	23µM*
CN(C(=O)c1ccc2c(c1)N(Cc1ccc(F)cc1)C(=O)c1ccccc1S2(=O)=O)C1CCCCC1	23µM*	nt	nt	nt	16µM*
O=C(Nc1cccc(-c2nc3ccccc3[nH]2)c1)c1c(F)cccc1F	15µM*	nt	nt	nt	10µM*
CC(=O)n1cc([C@@H]2C=C(C(=O)Nc3ccccc3)O[C@H](OCc3ccc(CO)cc3)C2)c2ccccc21	23µM*	-16%	22	-15%	13µM*
CC1(C(=O)NS(=O)(=O)c2ccc(C#N)cc2)CCN1C(=O)C1(c2ccccc2)CCCC1 (centres undefined)	12µM*	?	8	-11%	13µM*
COc1cc(SC)ccc1C(=O)Nc1cccc(C)n1	?	-7%	-70*	-7%	5.8µM*
COc1cccc(Cn2c(=O)c(C)nc3cnc(N(C)C)nc32)c1	16µM*	nt	nt	nt	?
CNC(=S)Nc1ccc(N2CCN(c3ccc(C(F)(F)F)cn3)CC2)nc1	?	-3%	-1	-6%	26µM*
COc1ccc(-c2nn(-c3ccccc3)cc2C(=O)NC2CCCCC2C)cc1 (centres undefined)	-16%	0%	30	5%	?
Oc1ccc(/C=N/Nc2ccc(Cl)nn2)c(O)c1O	?	-19%	11	-13%	21µM*
Nc1cc(=O)[nH]c(SCC(=O)N2CCC(Cc3ccccc3)CC2)n1	-25%	-4%	26	-13%	?

From PubChem
